Source: PubChem BioAssay (National Center for Advancing Translational Sciences (NCATS))
HEK293 tox – cytotoxicity in counter-screen for GLP-1R inverse agonists; HEK293 cAMP-luciferase reporter cells, luminescence, 24 h; Potency, µM (top dose mostly 38.3 µM), without a hit: top-dose activity change, negative = inhibition, most hits filed as inhibitors; 0.13% of 410,000 active; AID 624418;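 note: loss of luciferase light is scored as toxicity; potency is the fitted concentration of half-maximal effect; % is set by controls: 0 for no effect and ±100 for the full control effect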
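A 23 nL compound transfer followed 12 hours of cell culture at 37 deg C; exposure then lasted 24 hr. Luciferase assay detection reagent was dispensed and plates read for luminescence after a 12 min room-temperature wait.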
ClpP mod – qHTS Assay for Activators of ClpP; purified B. subtilis ClpP, FRET peptide cleavage, 20 min; Potency, µM (titrated, usually from 57.5 µM), for inactives: at the top dose activity change, negative = active; ATP-dependent Clp protease proteolytic subunit (Bacillus subtilis (strain 168)), P80244; 1.9% of 340,000 active; active = well fitted falling curve with a large enough effect; inconclusive = small, poorly fitted or top-dose-only effect; inactive = no such curve, though single readings can be large or run the other way; note: potency is the fitted concentration of half-maximal effect; the source files actives as falling curves though it sought activators and does not explain the sign; nearly all actives have a fitted effect of over 65% in size
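ClpP 10 microg/mL final, pH 8 Tris/KCl buffer with BSA, glycerol, Tween-20; compound pinned in; FRET-FV substrate; RT 20 min; Ex320/Em430; ΔFRET vs ADEP 5.8 microM, DMSO, no enzyme.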
DRD3 agonist – agonists of human D3 dopamine receptor | P35462 | D3R DiscoveRx beta-arrestin cells, luminescence, 90 min | max activation, % | 0.58% of 410,000 active | AID 652048; in the data active = max activation above about 30%; note: 0% is about no effect
Target sequence (P35462 whole entry, looked up): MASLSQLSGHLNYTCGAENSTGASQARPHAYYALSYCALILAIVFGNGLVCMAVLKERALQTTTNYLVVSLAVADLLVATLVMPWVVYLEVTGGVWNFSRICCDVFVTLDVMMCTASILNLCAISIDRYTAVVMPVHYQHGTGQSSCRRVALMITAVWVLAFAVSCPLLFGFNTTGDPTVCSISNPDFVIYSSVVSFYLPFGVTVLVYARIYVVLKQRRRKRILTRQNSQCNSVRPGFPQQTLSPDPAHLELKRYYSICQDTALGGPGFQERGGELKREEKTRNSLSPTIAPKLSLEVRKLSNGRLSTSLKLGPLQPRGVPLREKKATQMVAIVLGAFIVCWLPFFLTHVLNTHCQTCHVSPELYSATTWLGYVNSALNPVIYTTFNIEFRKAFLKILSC
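Agonist mode: compounds and dopamine controls were applied to plated cells for 90 min at 37 degrees C after an overnight attachment at 1500 cells/well. Luminescent read-out followed 30 - 60 minutes at room temperature with DiscoveRx detection reagent.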
GLP1R ag – GLP-1 receptor (human) agonism | HEK293 GLP-1R CRE-luciferase, luminescence, 4-6 h; cells express a hypersensitive GLP-1R form | Potency, µM (doses to about 45.6 µM), for inactives: at the top dose activation, most hits filed as activators | 0.007% of 380,000 active | AID 624172; note: potency is the fitted concentration of half-maximal effect; % of control where 0% means no effect
GLP1R inv ag – acts as inverse agonist at human GLP-1 receptor; P43220; Potency, µM (titrated, usually from 38.3 µM), inactives show at the top dose activity change, negative = inhibition, usual class: inhibitors; 1.6% of 410,000 active; HEK293 GLP-1R CRE-luciferase, luminescence, 24 h; GLP-1R form is constitutively active; note: potency is the fitted concentration of half-maximal effect; % is set by controls: 0 for no effect and ±100 for the full control effect; nearly all actives have a fitted effect of over 55% in size
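Luminescence readout: a drop in cAMP-driven luciferase signal flags inverse agonism at a constitutively active GLP-1R stably expressed in HEK293. Compound exposure lasted 24 hr at 37 deg C, 5% CO2.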
DRD3 antagonist – blocks the human D3 dopamine receptor | P35462 | D3R cells, DiscoveRx beta-arrestin luminescence, antagonist mode; stronger effect = lower value | max response, negative = inhibition, % | 2.5% of 360,000 active; in the data active = max response below about -50%; inconclusive = no clear call, values can overlap the other calls; note: % is set by controls: 0 for no effect and ±100 for the full control effect
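Cells plated overnight at 1500 cells/well, then exposed to library compounds with dopamine controls for 90 minutes at 37 degrees C. DiscoveRx reagent added for 30–60 minutes at room temperature; luminescence read, quantitative HTS format.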
* hit, by the source's call; ? = inconclusive; / = no result shown. The list is not random: actives were taken first. Their share in the collection is about 5.7%. Unless noted, calls come from the whole dose curve; as a rule, active = well fitted curve in the direction sought with a large enough effect; inconclusive = small, poorly fitted or top-dose-only effect, or another doubt; inactive = no such curve, though single readings can be large; an effect the other way counts as inactive or inconclusive.

SMILES | HEK293 tox | ClpP mod | DRD3 agonist | GLP1R ag | GLP1R inv ag | DRD3 antagonist
CC(=O)OCC(=O)Nc1cc(C#N)cc(NC(=O)COC(C)=O)c1Cl | / | / | 6.9 | 4.7% | / | /
COc1ccc(N2CCN(C(=O)C(CC(C)C)NS(=O)(=O)c3ccc4nc(C)sc4c3)CC2)cc1 (configuration not stated) | 0.7% | -5.3% | 5.3 | / | 1.6% | /
O=C(NC(=S)Nc1ccccn1)c1cc(-c2ccccc2)nc2ccccc12 | 2.82µM* | 4.7% | 1.6 | -3.6% | 4.47µM* | -4.3
COc1cc(OC)c(C2=NOC(C(=O)N3CCCc4ccccc43)C2)cc1Cl (configuration not stated) | -0.5% | -2.1% | 31.5* | -13.0% | -9.9% | 4.9
Cc1ccc(Cl)c2sc(NC(=O)CS(=O)(=O)c3ccc(Cl)cc3)nc12 | 2.7% | 1.1% | -1.8 | / | 1.1% | /
COc1ccc(C(CNC(=O)COc2cc(C)c(Cl)c(C)c2)N2CCCCC2)cc1 (configuration not stated) | 0.2% | 0.6% | -23.6 | 2.1% | -16.4% | -91.7*
O=C(NC1CC2CCC(C1)N2Cc1ccccc1)c1ccccc1Cl (configuration not stated) | 3.1% | -0.8% | -17.5 | -3.3% | 0.3% | -88.9*
CNC(=S)N1N=C(c2ccc(C)cc2)CC1c1ccc(OC)cc1 (configuration not stated) | -4.4% | 1.2% | -8.3 | -2.6% | 10µM* | 0.3
COc1ccc(/C=N/NC(=O)CN2CCS(=O)(=O)CC2)cc1 | -4.6% | 1.6% | 1.7 | 7.1% | 8.4% | -52.4*
COc1ccc2nc(SCC(=O)NC3CCCc4ccccc43)[nH]c2c1 (configuration not stated) | -14.2% | -1.2% | 6.3 | -1.1% | ? | 3.8
CCCCc1ccc(NC(=S)NCc2cccc(OC)c2)cc1 | ? | / | -2.4 | 18.7% | ? | 13.9
COc1ccc(Cl)cc1C(=O)NNC(=S)NC(=O)c1cc(-c2ccc(Cl)cc2)nc2ccccc12 | -0.8% | -1.5% | -5.2 | -13.5% | -0.3% | -60.9*
CCCCOc1ccc(S(=O)(=O)NC(=O)C2(C)CCN2C(=O)CCc2ccccc2)cc1 (configuration not stated) | -4.4% | 5.3% | -2.5 | -9.0% | 9.6% | -50.2*
CC(=O)Nc1ccc(S(=O)(=O)NCCc2cn3ccsc3n2)cc1 | 7.4% | -7.0% | -9.0 | / | 11.7% | /
CCN1CCN(CCCNC(=O)c2csc3c2CCCCC3)CC1 | 4.5% | -3.1% | -4.4 | -0.3% | ? | -54.1*
Cc1ccc(S(=O)(=O)c2cn(C)c3cc(N4CCN(c5ccccc5)CC4)c(F)cc3c2=O)cc1 | -12.1% | -5.2% | 4.0 | / | 5.7% | /
CCOc1cc(C(=O)N/N=C/c2ccsc2)cc(OCC)c1OCC | ? | 1.2% | -17.7 | 0.1% | -10.6% | ?
COc1cccc(Oc2coc3c(CN4CCOCC4)c(O)ccc3c2=O)c1 | 21.7% | 20µM* | 4.9 | 0.0% | -12.5% | -0.3
CCCC(C(=O)NCc1ccco1)N(C(=O)CNS(=O)(=O)c1ccc(Cl)cc1)C1CCCC1 (configuration not stated) | -7.8% | 3.1% | 2.5 | -20.1% | 10µM* | 9.5
c1ccc2c(c1)ccn1c(Cc3ccsc3)c(C3CCCCC3)nc21 | 0.8% | ? | -17.2 | 0.4% | ? | -82.6*
Clc1ccccc1C1Nc2cccc3cccc(c23)N1 | -19.6% | -0.9% | 0.1 | 8.5% | 35.1% | -18.6
Cc1cccc(C)c1NC(=O)CCCSc1nnc(-c2ccc(Cl)cc2)n1-c1ccccc1 | -26.0% | -1.8% | -7.4 | -0.9% | 5.62µM* | -13.0
COc1cc(C2C(C(=O)Nc3ccccc3)=C(C)Nc3nnnn32)cc(OC)c1OC (configuration not stated) | 7.8% | -3.9% | -10.6 | -3.4% | ? | /
CCn1c(C)cs/c1=N\S(=O)(=O)c1ccccc1 | 11.5% | -3.0% | -13.7 | 1.6% | 23.5% | -22.4
